# Source: ChEMBL document CHEMBL1157539, “Thousands of chemical starting points for antimalarial lead identification” (Nature, 2010)
# Legend:
# Format in all cases: functional
# Plasmodium falciparum [1] = test: GSK_TCMDC: Inhibition of Plasmodium falciparum 3D7 in whole red blood cells, using parasite LDH activity as an index of growth. Test compounds present at 2uM
# Plasmodium falciparum [2] = test: GSK_TCMDC: Inhibition of Plasmodium falciparum Dd2 in whole red blood cells, using parasite LDH activity as an index of growth. Test compounds present at 2uM
# HepG2 = test: GSK_TCMDC: Percent inhibition of human HepG2 cell line. Test compounds present at 10uM.
SMILES,Inhibition (Plasmodium falciparum [1]) [%],Inhibition (Plasmodium falciparum [2]) [%],Inhibition (HepG2) [%]
COc1cccc(-c2nn(C)c3sc(C(=O)Nc4cccnc4)cc23)c1,86,34,1
COc1ccc2ncc(F)c([C@@H](O)CN3CCC(NCc4ccc5c(c4)NCCS5)CC3)c2n1.Cl,99,69,77
CN1CCN(CCCN(Cc2csc(-c3ccc(CNCc4ccccc4)cc3)n2)C(=O)c2cc(F)cc(F)c2)CC1.O=C(O)C(F)(F)F,97,53,60
CC1CC(C)CN(CCCNc2ccc(C(=O)Nc3ccc(C(F)(F)F)cc3)cc2[N+](=O)[O-])C1 (stereo not given),100,99,31
CCOc1ccc(-c2nonc2NC(=O)c2ccccc2F)cc1OCC,90,100,0
CC(NC(=O)c1ccc(O)c(-c2ccc(Cl)c(Cl)c2)c1)C(=O)NCCN1CCCC1 (stereo not given),99,9,0
Cc1cccc2nc(-c3ccc(-c4ccc(CNCc5cccc(N)c5)cc4)cc3)[nH]c12.O=C(O)C(F)(F)F,100,84,12
O=C(/C=C/c1ccc(Cl)c(Cl)c1)NCCCCCN1CCCC(C(=O)Nc2ccc(F)c(Cl)c2)C1 (stereo not given),99,2,28
O=C(O)C(F)(F)F.Oc1ccc(CCNc2nc(NCCOc3ccccc3-c3ccccc3)nc(N3CCNCC3)n2)cc1,93,17,22
Cc1nn(-c2cccc(Cl)c2)c2c1C(C(=O)c1ccc3c(c1)OCO3)CC(=O)N2 (stereo not given),98,95,5
